# Laboratory results as given in paper PMC5540273 (PLoS ONE, 2017).
# Legend:
# Conditions in all cases: concentration: 1 μM, replicates: in singlicate; n = 1
# [1] = test system: NEK7
# [2] = test system: NEK9
# [3] = test system: T1, NIK
# T1 construct: gene MAP3K14
# [4] = test system: T2, NIM1
# T2 construct: gene MGC42105
# [5] = test system: NLK
# [6] = test system: T3, OSR1
# T3 construct: gene OXSR1
# [7] = test system: PAK1
# [8] = test system: PAK2
# [9] = test system: PAK3
# [10] = test system: PAK4
# 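Further: KINOMEscan kinase panel screen.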
SMILES,%Inh [1] [%],%Inh [2] [%],%Inh [3] [%],%Inh [4] [%],%Inh [5] [%],%Inh [6] [%],%Inh [7] [%],%Inh [8] [%],%Inh [9] [%],%Inh [10] [%]
COc1ccc(CNC(=O)NC2CCN(c3ccnc(Nc4cc(OC)c(OC)c(OC)c4)n3)C2)cc1 (stereo not drawn) [GSK1379748],15,15,25,0,17,0,3,0,0,0
Cc1ccc(NC(=O)Nc2cc(C(C)(C)C)nn2-c2ccccc2)cc1 [GSK1014915],6,0,35,3,14,0,0,2,76,0
Fc1cc(Cl)ccc1Nc1ccnc2cc(-c3ccc(CN4CCCCC4)o3)ccc12 [GW560116],0,0,10,0,16,0,2,5,0,0
Cn1cncc1-c1ccc2ncnc(Nc3ccc(OCc4ccccc4)cc3)c2c1 [GW320571],0,12,0,19,11,19,0,0,2,0
O=C(Nc1ccc2c(c1)OCO2)NC1CCN(c2ccnc(Nc3ccc(F)cc3)n2)C1 (stereo not drawn) [GSK1379724],0,0,0,46,12,0,18,37,0,0
CC(C)(C)c1ccc(C(=O)Nc2cn3cc(Cl)ccc3n2)cc1,0,0,0,0,0,0,0,14,0,0
COc1ccc(C2=C(Nc3cccc(C(=O)O)c3)C(=O)NC2=O)cc1 [SB-390765],28,2,10,45,1,22,0,27,0,0
Cc1cc(N2Cc3ccccc3C2)nc(Nc2ccc(S(=O)(=O)N3CCOCC3)cc2)n1.Cl [GSK1669917],0,0,0,6,7,0,8,3,0,0
O=C(Nc1n[nH]c2nc(-c3nccs3)c(Br)cc12)C1CCCC1 [SB-742609],5,0,33,0,31,7,16,21,17,0
Nc1nc(-c2nccs2)c(-c2ccnc3ccccc23)s1 [GW693542],0,12,0,5,38,6,0,1,9,0
Cc1ccc(NC(=O)Nc2cccc(Cl)c2)cc1-c1ccc(C(=O)Nc2ccncc2)cc1 [GSK1398468],0,0,2,11,38,12,19,0,0,0
Cn1ccc2ncnc(Oc3ccc(NC(=O)Nc4ccccc4)cc3)c21,0,0,6,0,11,0,10,17,40,10
Cc1cc(NCC(c2ccccc2)c2ccccc2)nc(NCc2ccc(C(F)(F)F)cc2)n1 [GW497681],0,0,7,22,0,3,0,2,0,0
O=S(=O)(c1ccc(-c2ccnc3[nH]ccc23)cc1)N1CCCC1 [GSK846226],20,28,12,0,14,4,0,0,12,0
O=C1NC(=O)C(N2CCc3ccccc32)=C1c1ccccc1Cl [SB-373598],0,13,0,16,2,63,10,10,100,0
CCn1c(-c2cccnc2O)nc2cnccc21 [SB-736715],0,0,27,0,0,0,0,0,0,32
O=c1cc(N2CCOCC2)nc2n(Cc3cccc(Cl)c3Cl)ccn12 [GSK2286295],0,27,32,0,28,14,22,11,0,0
COc1ccc2nc(-c3cccc(C)n3)nc(Nc3ccncc3)c2c1 [GSK204919],0,0,0,0,52,10,8,14,7,0
